Source: PubChem BioAssay
The list is not random: actives were taken first. Their share in the collection is about 0.81%.
Bcl-W Bim block = disrupts Bim peptide binding to human Bcl-W; Q92843; bead-based flow cytometry; inhibition, % at 10 µM; 190,000 compounds, 0.02% hits;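 note: 0% = bound tracer without compound and 100% = peptide blocker; higher means less fluorescent Bim peptide bound to Bcl-W beads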
Bim-Bfl-1 = inhibitors of Bim-Bfl-1 interaction, human | inhibition, % at 10 µM | Q16548 | 190,000 compounds, 0.12% hits | AID 1008 | Bead-based flow cytometry, Bim-Bfl-1 binding inhibition;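 note: 0% = wells without compound plus tracer and 100% = blocker peptide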
Target sequence (Q16548 whole entry, looked up): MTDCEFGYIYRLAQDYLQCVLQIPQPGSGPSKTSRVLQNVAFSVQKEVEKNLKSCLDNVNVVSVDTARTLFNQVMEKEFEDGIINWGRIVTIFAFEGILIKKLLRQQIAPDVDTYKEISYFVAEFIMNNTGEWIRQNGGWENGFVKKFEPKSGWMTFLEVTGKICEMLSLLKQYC
Bcl-XL Bim block = human Bim-Bcl-XL interaction inhibition; Q07817; Bim peptide-Bcl-XL binding, bead flow cytometry, fluorescence; inhibition, % at 10 µM; 190,000 compounds, 0.04% hits; AID 1007
Target sequence (Q07817 whole entry, looked up): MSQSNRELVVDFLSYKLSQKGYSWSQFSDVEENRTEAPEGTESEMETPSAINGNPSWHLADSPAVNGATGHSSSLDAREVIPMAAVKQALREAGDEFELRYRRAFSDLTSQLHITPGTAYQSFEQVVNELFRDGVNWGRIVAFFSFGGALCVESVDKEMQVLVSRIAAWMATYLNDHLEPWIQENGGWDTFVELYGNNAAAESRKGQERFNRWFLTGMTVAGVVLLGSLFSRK
Bcl-B Bim block = inhibitors of Bim-Bcl-B interaction, human | bead-based flow cytometry, Bim peptide-Bcl-B binding | AID 951 | 190,000 compounds, 0.073% hits | inhibition, % at 10 µM;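 note: 0% = tracer peptide without compound and 100% = reference inhibitor peptide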
Target sequence (Q9HD36 whole entry, looked up): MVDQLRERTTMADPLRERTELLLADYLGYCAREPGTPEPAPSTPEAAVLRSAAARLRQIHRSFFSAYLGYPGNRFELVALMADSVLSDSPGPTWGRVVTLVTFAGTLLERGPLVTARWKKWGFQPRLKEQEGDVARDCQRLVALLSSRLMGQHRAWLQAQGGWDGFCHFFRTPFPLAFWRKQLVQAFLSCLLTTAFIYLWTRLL
Bcl-xL primary = blocks human Bcl-xL binding to Bim BH3 peptide. AID 2129. Q07817. 320,000 compounds, 0.7% hits. inhibition, % at 10.9 µM. GST-Bcl-xL / FITC-Bim BH3 peptide fluorescence polarization;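 active = inhibition above the mean of all tested compounds plus 3 SD, cutoff set per campaign, cut at about 30% in these data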;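 note: 0% = DMSO wells and 100% = unlabeled Bim-BH3 peptide competitor; inhibitors lower millipolarization by displacing the labeled peptide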
Bcl-2 Bim block = inhibitors of Bim-Bcl-2 interaction, human; Bead-based flow cytometry, Bim peptide-Bcl-2 binding; inhibition, % at 10 µM; 190,000 compounds, 0.06% hits; P10415; in the data active = inhibition above about 40%;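 note: 0% = no compound wells with probe peptide and 100% = reference peptide inhibitor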
* marks the source's active call; other numbers are inactive results. Cut-off read from the data, not from the text of the source, unless noted: active = inhibition above about 40%.

What do the screens show for `COC1CCCN(Cc2c(C(=O)N3CCN(C4CCCCC4)CC3)nc3ccccn23)C1` (configuration not stated)?
Bcl-xL primary: 61*

Results for Cc1cccc(NC(=O)CSc2ccc3nnc(-c4cccnc4)n3n2)c1 ?
Bcl-xL primary: 7

What do the screens show for `CCc1nnc(NC(=O)COc2ccccc2[N+](=O)[O-])s1`?
Bcl-xL primary: 6

Results for O=C(O)CC/C(=C\c1cc([N+](=O)[O-])ccc1Cl)c1nc2ccccc2s1 ?
Bcl-W Bim block: 33; Bim-Bfl-1: 24; Bcl-XL Bim block: 40*; Bcl-B Bim block: 37; Bcl-xL primary: 4; Bcl-2 Bim block: 28

How did C=CCn1c(C)c(/C=C/c2cc[n+](C)cc2)c2ccccc21 do in these assays?
Bcl-xL primary: -75

How did CCOC(=O)C1=C(C)NC(C)=C(C(=O)OCC)C1C(=O)OCC(N)=O do in these assays?
Bcl-W Bim block: 0; Bim-Bfl-1: -1; Bcl-XL Bim block: -1; Bcl-B Bim block: -1; Bcl-xL primary: 77*; Bcl-2 Bim block: -2

How did O=C(CN1CCN(S(=O)(=O)c2ccc(Br)cc2)CC1)c1ccc(O)c(O)c1 do in these assays?
Bcl-xL primary: 11

How did N#C/C(=C\C=C\c1ccccc1[N+](=O)[O-])C(=O)NCc1ccccc1 do in these assays?
Bcl-xL primary: 10

What do the screens show for `CCOC(=O)CCC(=O)NCc1ccc2c(c1)cc(C)n2C`?
Bcl-W Bim block: 0; Bim-Bfl-1: 0; Bcl-XL Bim block: 2; Bcl-B Bim block: 0; Bcl-xL primary: 38*; Bcl-2 Bim block: -3

Results for CCOC(=O)c1sc(-c2cccc(C(F)(F)F)c2)nc1O ?
Bcl-xL primary: 9

Results for CCOC(=O)/C=C1/N(C)c2ccccc2C1(C)C ?
Bcl-xL primary: -1

Results for CCn1c(SCC(=O)N2CCN(C)CC2)nc2c1c(=O)n(C)c(=O)n2C ?
Bcl-xL primary: -3

How did Cc1ccc(NC(=O)CN2C(=O)NC3(CCc4ccccc43)C2=O)cc1S(=O)(=O)N1CCCCC1 (configuration not stated) do in these assays?
Bcl-xL primary: 1

How did O=C(O)CCCNc1cc(N2CCN(C(=O)c3ccco3)CC2)c2noc3c2c1C(=O)c1ccccc1-3 do in these assays?
Bcl-xL primary: 135*

How did CC(=O)Nc1ccc(NC(=O)CSc2nnnn2-c2ccc(F)cc2)cc1 do in these assays?
Bcl-xL primary: -3

Results for CSc1nsc(/C=C/Nc2ccc(O)cc2C)c1C#N ?
Bcl-W Bim block: -3; Bim-Bfl-1: -7; Bcl-XL Bim block: -2; Bcl-B Bim block: -13; Bcl-xL primary: 60*; Bcl-2 Bim block: -9

Results for CN(C)c1ncc(C2=C(Cl)C(=O)C(N3CCCC3)=C(Cl)C2=O)s1 ?
Bcl-W Bim block: 83*; Bim-Bfl-1: 92*; Bcl-XL Bim block: 48*; Bcl-B Bim block: 46*; Bcl-xL primary: 57*; Bcl-2 Bim block: 70*

How did O=c1[nH]c(Nc2ccccc2)cc2cc(Br)ccc12 do in these assays?
Bcl-xL primary: 12

What do the screens show for `O=C(CN1CCN(C(=O)C2CCCO2)CC1)Nc1cc(C(F)(F)F)ccc1Cl` (configuration not stated)?
Bcl-xL primary: 3

What do the screens show for `CC(C)Cc1cc(-c2ccco2)c(C#N)c(N)n1`?
Bcl-W Bim block: 26; Bim-Bfl-1: 73*; Bcl-XL Bim block: 30; Bcl-B Bim block: 93*; Bcl-xL primary: 4; Bcl-2 Bim block: 90*

What do the screens show for `Cc1ccc(SC[C@H](Cc2ccccc2)N2CC[C@@H](NC(=O)OCc3ccccc3)CCC2=O)cc1`?
Bcl-xL primary: 1

How did CCc1cc[n+](-c2nc([O-])sc2C=O)cc1 do in these assays?
Bcl-W Bim block: 1; Bim-Bfl-1: 0; Bcl-XL Bim block: -6; Bcl-B Bim block: 1; Bcl-xL primary: 122*; Bcl-2 Bim block: 1

What do the screens show for `CCN1CCc2c(sc(NC(=O)Nc3ccc(Cl)c(Cl)c3)c2C(N)=O)C1`?
Bcl-W Bim block: -3; Bim-Bfl-1: -6; Bcl-XL Bim block: -6; Bcl-B Bim block: -11; Bcl-xL primary: 40*; Bcl-2 Bim block: -4

How did N#CC1=C(N)SC(N)=C(C#N)C1c1ccoc1 do in these assays?
Bcl-W Bim block: 1; Bim-Bfl-1: 2; Bcl-XL Bim block: -5; Bcl-B Bim block: -25; Bcl-xL primary: 67*; Bcl-2 Bim block: -8

How did CCCCC1=CC2=C(c3ccco3)C(=O)C(C)(OC(=O)c3ccc(OC)cc3)C(=O)C2=CN1Cc1ccccc1 (configuration not stated) do in these assays?
Bcl-xL primary: 37*

How did O=C1C2CC=C(Cl)CC2C(=O)N1CN(Cc1ccco1)CN1C(=O)C2CC=C(Cl)CC2C1=O (configuration not stated) do in these assays?
Bcl-W Bim block: -1; Bim-Bfl-1: -1; Bcl-XL Bim block: -1; Bcl-B Bim block: 0; Bcl-xL primary: 45*; Bcl-2 Bim block: 0

How did CCOc1ccc2nc(SCC(=O)N3c4ccccc4Sc4ccccc43)sc2c1 do in these assays?
Bcl-W Bim block: -4; Bim-Bfl-1: -11; Bcl-XL Bim block: -8; Bcl-B Bim block: -7; Bcl-xL primary: 2; Bcl-2 Bim block: -11

How did CCN1/C(=C/c2ccc3cc(C)ccc3[n+]2C)Sc2ccc3sccc3c21 do in these assays?
Bcl-W Bim block: 22; Bim-Bfl-1: 46*; Bcl-XL Bim block: 34; Bcl-B Bim block: 4; Bcl-2 Bim block: 54*

Results for O=C1C(C=NCCCn2ccnc2)=C(O)c2ccccc21 ?
Bcl-xL primary: 6

How did COc1ccc(Cc2nnc(Cl)c3ccccc23)cc1OC do in these assays?
Bcl-xL primary: 3

What do the screens show for `CCN(CC)c1ccc(/C=C/C(=O)C2C(=O)C=C(C)OC2=O)cc1` (configuration not stated)?
Bcl-xL primary: 76*; Bcl-2 Bim block: inconclusive

What do the screens show for `O=C(O)C1Nc2c(Cl)cc(Cl)cc2C2C=CCC12` (configuration not stated)?
Bcl-xL primary: 85*
